# PubChem BioAssay (NCI)
# This is part of a sample that, as a whole, favours compounds with a hit. Of some 83,000 tested, about 20% had one in any assay.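 In brief: 96-well plates, 48 h treatment, single concentration, percent growth endpoint.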 Calls of active or inactive are those of the source. How the source made its calls: active means growth percent below 10; inactive means the rest.
# Tested on: NCI-H322M lung
# Assay: NCI-60 one-dose screen, 48 h (100 = growth as untreated, 0 = no growth, -100 = all killed)
# Details: 10 µM unless noted
row,Compound,growth
1,O=c1ccc(N=Nc2ccccc2)ccc1Cl,103% (inactive)
2,CCCCCCn1c(-c2ccc(C(=O)O/N=C(\N)c3ccc(OC)cc3)cc2)nc(-c2ccccc2)c1-c1ccccc1,69.4% (inactive)
3,COc1ccc(C(=O)C[C@]2(O)C(=O)Nc3c(Cl)ccc(Cl)c32)cc1,47.5% (inactive)
4,CCCCOc1nc2c(C)cccc2cc1-c1cc(-c2ccc(Cl)cc2)nc(-c2ccc(Cl)cc2)c1,97.1% (inactive)
5,CSc1ncccc1C(=O)OCC(=O)Nc1oc(C)c2c(C)n[nH]c(=O)c12,104% (inactive)
6,O=C(Oc1cccc2ccccc12)Oc1cccc2ccccc12,104% (inactive)
7,COC(=O)[C@H](C)NC(=O)NC(=O)NC(=O)CI,103% (inactive)
8,C[C@H](C(=O)Nc1ccc(S(N)(=O)=O)cc1)S(=O)(=O)c1ccccc1,108% (inactive)
9,c1ccc2c(c1)Nc1ccncc1S2,114% (inactive)
10,COc1ccc(C2CC(c3ccc(Nc4ccnc5cc(Cl)ccc45)cc3)=NN2C=O)cc1 (stereo not given),103% (inactive)
11,O=C(CS(=O)c1oc(-c2cccs2)nc1S(=O)(=O)c1ccc(Br)cc1)c1ccccc1 (stereo not given),97.7% (inactive)
12,O=C(N=c1oc2ccccc2cc1-c1cc2ccccc2[nH]1)Nc1ccc(Cl)cc1,87.8% (inactive)
13,CCc1cccc2c3c(sc12)C(c1ccc(F)cc1)C(C#N)=C(N)O3 (stereo not given),57.7% (inactive)
14,C/C(=C\C(=O)c1ccc(Cl)cc1)c1ccc(Cl)cc1,84.9% (inactive)
15,COc1cc(/C=C/c2ccccc2)cc(OC)c1,114% (inactive)
